Assay outcomes as filed in PubChem BioAssay.
GLS inhibitor: blocks human kidney-isoform glutaminase activity | O94925 | GLS enzymatic activity, qHTS titration | Potency, µM (series often up to 45.5 µM), actives largely listed as inhibitors | 410,000 tested, 0.21% active | AID 624170
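hKGA in 45 mM KH2PO4 (pH 8.2), 0.02% Tween-20 with compound, then 1mM L-Glutamine (stock as added) plus glutamate oxidase/HRP/Amplex red coupling mix. Fluorescence read initially and after 30 min at RT; signal change reflects glutamate formation.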
HP1b chromo inh: blocks HP1-beta chromodomain binding to methylated histone tails; P83916; AlphaScreen HP1-beta / biotin-H3K9me3 peptide binding; Potency, µM (highest dose often 114 µM), most hits filed as inhibitors; 390,000 tested, 0.56% active; AID 540317; note: nearly all actives have a fitted effect of over 70% in size
Target sequence (P83916 whole entry, looked up): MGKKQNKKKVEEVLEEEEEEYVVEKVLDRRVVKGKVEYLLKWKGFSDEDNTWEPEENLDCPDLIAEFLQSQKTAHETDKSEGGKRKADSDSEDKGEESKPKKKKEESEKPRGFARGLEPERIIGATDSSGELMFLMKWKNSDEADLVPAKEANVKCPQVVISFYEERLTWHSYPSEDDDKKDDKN
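HP1-beta protein (50 nM final) preincubated 30 min at room temperature with biotinylated H3(1-18)K9me3 peptide (50 nM) in PBS pH 7.4, 0.01% Tween-20, then compound added for 30 min. AlphaScreen streptavidin donor/nickel chelate acceptor beads (10 ug/mL final), 30 min dark, luminescence read.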
L3MBTL1 block: blocks human L3MBTL1; Potency, µM (titrated, usually from 57.1 µM), usual class: inhibitors; 230,000 tested, 0.66% active; AID 485360; AlphaScreen L3MBTL1–H3K9me1 peptide binding; Q9Y468; note: nearly all actives have a fitted effect of over 60% in size
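L3MBTL1 50 nM + b-AHA-H3(1-15)K9me1 75 nM, 30 min RT; compound added, 30 min RT; streptavidin donor/Ni-chelate acceptor beads 10 ug/mL each final, 30 min RT dark; AlphaScreen read.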
BAZ2B inh: inhibitors of human BAZ2B bromodomain; 360,000 tested, 4.4% active; Potency, µM (doses to about 114 µM), hits mostly inhibitors; AlphaScreen BAZ2B-H3K14Ac peptide displacement; Q9UIF8; note: nearly all actives have a fitted effect of over 60% in size
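Compounds, titrated to a top concentration of 110 uM, were incubated 30 min at room temperature with preformed BAZ2B/acetyl-K14 H3 peptide complex (50 nM each). Proximity signal was measured by AlphaScreen after 20 min with beads.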
G9a block: inhibitors of human histone lysine methyltransferase G9a | G9a H3K9 monomethylation, AlphaScreen, 2 h | Q96KQ7 | 350,000 tested, 8.8% active | Potency, µM (series often up to 102 µM), most hits filed as inhibitors; note: nearly all actives have a fitted effect of over 75% in size
Target sequence (Q96KQ7 913-1193 limits assumed): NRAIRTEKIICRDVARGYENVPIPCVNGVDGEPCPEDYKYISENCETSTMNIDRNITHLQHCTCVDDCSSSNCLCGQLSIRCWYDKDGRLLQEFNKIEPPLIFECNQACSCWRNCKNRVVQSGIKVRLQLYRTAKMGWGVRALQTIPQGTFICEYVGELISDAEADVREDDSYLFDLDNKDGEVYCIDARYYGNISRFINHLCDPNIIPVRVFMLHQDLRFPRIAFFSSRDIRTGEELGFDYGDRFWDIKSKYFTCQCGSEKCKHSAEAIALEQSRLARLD
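G9a (20 nM) preincubated 15 min RT with compounds, then 500 nM biotinylated H3K9 peptide and 20 uM SAM added; 2 h RT reaction. Monomethyl-H3K9 product detected by AlphaScreen with anti-H3K9me1 antibody, streptavidin donor and anti-rabbit IgG acceptor beads.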
JMJD2A Tudor inh: inhibitors of human JMJD2A Tudor domain; Potency, µM (series often up to 114 µM), usual class: inhibitors; 390,000 tested, 4.4% active; AlphaScreen JMJD2A-Tudor / H3K4me3 peptide binding; note: nearly all actives have a fitted effect of over 50% in size
Each line names hits and unclear results; the compound was inactive in the other large screens; ! = not confirmed by another sample. Most compounds without a hit are left out; they make up all but 10% or so of the library. Calls come from the whole dose curve; as a rule, active = well fitted curve in the direction sought with a large enough effect; inconclusive = small, poorly fitted or top-dose-only effect, or another doubt; inactive = no such curve, though single readings can be large; an effect the other way counts as inactive or inconclusive.

COc1ccc(CCNc2nc(-c3sc(C)nc3C)cs2)cc1OC	HP1b chromo inh inconclusive, BAZ2B inh 32µM, G9a block 10µM, JMJD2A Tudor inh 3.2µM (no result: L3MBTL1 block)
Cc1cc(N)c2cc(NC(=O)/C=C/c3ccccc3Cl)ccc2n1	BAZ2B inh inconclusive, G9a block 25µM, JMJD2A Tudor inh 63µM
C#CCOCCOCCOCCNc1nc(N2CCN(C(=O)CCCCCCCCCCNC(=O)Cn3cc(CCCCCN)nn3)CC2)nc(N2CCN(C(=O)CCCCCCCCCCNC(=O)[C@H](CO)n3cc(CCCCCN)nn3)CC2)n1	BAZ2B inh inconclusive, JMJD2A Tudor inh inconclusive
CCC(CO)Nc1ncnc2c1cnn2-c1ccc(C)cc1 (stereo not given)	none (no result: L3MBTL1 block)
O=c1oc(-c2cccc(S(=O)(=O)N3CCOCC3)c2)nc2ccccc12	L3MBTL1 block inconclusive, G9a block 10µM
Cc1ccc(NC(=S)NCCc2ccccc2)c(C)c1	HP1b chromo inh inconclusive, L3MBTL1 block inconclusive
O=C(NCCN1CCN(c2cccc(Cl)c2)CC1)C1COc2ccccc2C1 (stereo not given)	none (no result: L3MBTL1 block)
COC(=O)c1[nH]c2ccccc2c1NC(=O)Oc1ccccc1	G9a block 10µM
Cc1cccc(C(=O)Nc2nnc(-c3cccnc3)o2)c1	BAZ2B inh 50µM, JMJD2A Tudor inh inconclusive (no result: L3MBTL1 block)
Cc1ccc(OCc2nc(-c3ccc(C(=O)NCCc4ccc(S(N)(=O)=O)cc4)cc3)oc2C)cc1	none (no result: L3MBTL1 block)
CS(=O)(=O)c1ccc(C(=O)OCC(=O)NCC2CCCO2)cc1[N+](=O)[O-] (stereo not given)	none (no result: GLS inhibitor, L3MBTL1 block, BAZ2B inh, G9a block)
CN(C)S(=O)(=O)c1cccc(NC(=O)c2c[nH]c3ccccc23)c1	G9a block inconclusive (no result: L3MBTL1 block)
CCN(C(=O)Cn1ncc2c(=O)oc3ccc(C)cc3c21)c1cc(OC)ccc1OC	BAZ2B inh inconclusive, G9a block inconclusive, JMJD2A Tudor inh inconclusive (no result: L3MBTL1 block)
C=C1C(=O)[C@]23[C@H](O)[C@H]1CC[C@H]2[C@@]12COC3(O)[C@H](O)[C@@H]1C(C)(C)CC[C@@H]2O	G9a block 7.1µM (no result: GLS inhibitor, HP1b chromo inh, L3MBTL1 block, BAZ2B inh, JMJD2A Tudor inh)
O=c1c2ccccc2sn1-c1cc(S(=O)(=O)N2CCOCC2)ccc1N1CCOCC1	GLS inhibitor inconclusive, HP1b chromo inh 8.9µM, BAZ2B inh 3.5µM, JMJD2A Tudor inh 4µM (no result: G9a block)
CCC1(c2ccccc2)NC(=O)N(CC(=O)Nc2ccc(N3CCCC3)cc2C)C1=O (stereo not given)	HP1b chromo inh inconclusive, BAZ2B inh 45µM, G9a block 1.8µM, JMJD2A Tudor inh 45µM
C#CCOCCOCCOCCNc1nc(N2CCN(C(=O)CCCCCCCCCCNC(=O)Cn3cc(CCCCCN)nn3)CC2)nc(N2CCN(C(=O)CCCCCCCCCCNC(=O)[C@H]([C@@H](C)CC)n3cc(CCCCCN)nn3)CC2)n1	GLS inhibitor inconclusive, HP1b chromo inh inconclusive, BAZ2B inh inconclusive, JMJD2A Tudor inh 79µM
CCCN(CC(=O)Nc1ccccc1OC)Cc1c(O)ccc2ccccc12	HP1b chromo inh inconclusive, BAZ2B inh inconclusive, G9a block 3.5µM, JMJD2A Tudor inh 56µM (no result: L3MBTL1 block)
Cn1cnc2nc(NCCO)nc(NCc3ccccc3)c21	none (no result: GLS inhibitor, HP1b chromo inh, L3MBTL1 block, BAZ2B inh, JMJD2A Tudor inh)
CCC(=O)Nc1ccc2nc3c(=O)[nH]c(=S)[nH]c3nc2c1	GLS inhibitor inconclusive, HP1b chromo inh inconclusive, BAZ2B inh 50.1µM, G9a block 31.6µM, JMJD2A Tudor inh 56.2µM (no result: L3MBTL1 block)
CC1Nc2ccc(C(=O)NC3CCCCC3)cc2NC1=O (stereo not given)	G9a block 35µM (no result: L3MBTL1 block)
C=CCOC(=O)Nc1c(C(=O)OC)[nH]c2ccccc12	G9a block 50µM
COC(=O)[C@@H]1CC2=CC(=O)CC[C@]2(C)[C@@]23O[C@@H]2C[C@@]2(C)[C@H](CC[C@@]24CCC(=O)O4)[C@@H]13	none (no result: GLS inhibitor, HP1b chromo inh, L3MBTL1 block, BAZ2B inh, JMJD2A Tudor inh)
COc1ccc(N2CCN(C3CCCN(C(=O)c4cccc(C)n4)C3)CC2)cc1 (stereo not given)	G9a block 50µM (no result: L3MBTL1 block)
O=C(O)c1ccc(C2Nc3ccccc3-c3nnc(SCc4ccc(Cl)cc4)nc3O2)cc1 (stereo not given)	BAZ2B inh 50.1µM, JMJD2A Tudor inh inconclusive (no result: L3MBTL1 block)
NC(=O)CC[C@@H]1NC(=O)C(Cc2ccc(O)cc2)NC(=O)c2cc([N+](=O)[O-])cc(F)c2NCCC[C@@H](C(N)=O)NC1=O (stereo not given in full)	BAZ2B inh inconclusive, G9a block 50µM (no result: GLS inhibitor, HP1b chromo inh, JMJD2A Tudor inh)
c1csc(-c2nc3ccccc3[nH]2)c1	G9a block inconclusive
